Results taken from PubChem BioAssay (Tox21).
Inconclusive results are not listed. A call without a number means that no potency is given here. Calls of active or inactive are those of the source. Unless noted, calls follow the shape of the dose curve; as a rule, active = well fitted curve in the direction sought with a large enough effect in the repeat runs; inconclusive = weak or mixed curves; inactive = no such curve, though single readings can be large; an effect the other way counts as inactive or inconclusive.

Tests used:
[1] = qHTS assay to identify aromatase inhibitors - cell viability counter screen (AID 743084);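 also: cells stimulated with testosterone during compound exposure; nearly all actives have a fitted effect of over 55% in size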; also: potency is read from the fitted curve at half-maximal effect
[2] = molecular target: Aryl hydrocarbon receptor (Homo sapiens) (UniProt P35869); experiment: qHTS assay to identify small molecule that activate the aryl hydrocarbon receptor (AhR) signaling pathway (AID 743085); also: nearly all actives have a fitted effect of over 15% in size; also: potency is read from the fitted curve at half-maximal effect;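 as to activation: HG2L7.5c1 human HepG2 liver cells with stably integrated DRE-driven firefly reporter; series mostly up to about 70 µM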
Sequence of Aryl hydrocarbon receptor (Homo sapiens) (P35869 whole entry, looked up): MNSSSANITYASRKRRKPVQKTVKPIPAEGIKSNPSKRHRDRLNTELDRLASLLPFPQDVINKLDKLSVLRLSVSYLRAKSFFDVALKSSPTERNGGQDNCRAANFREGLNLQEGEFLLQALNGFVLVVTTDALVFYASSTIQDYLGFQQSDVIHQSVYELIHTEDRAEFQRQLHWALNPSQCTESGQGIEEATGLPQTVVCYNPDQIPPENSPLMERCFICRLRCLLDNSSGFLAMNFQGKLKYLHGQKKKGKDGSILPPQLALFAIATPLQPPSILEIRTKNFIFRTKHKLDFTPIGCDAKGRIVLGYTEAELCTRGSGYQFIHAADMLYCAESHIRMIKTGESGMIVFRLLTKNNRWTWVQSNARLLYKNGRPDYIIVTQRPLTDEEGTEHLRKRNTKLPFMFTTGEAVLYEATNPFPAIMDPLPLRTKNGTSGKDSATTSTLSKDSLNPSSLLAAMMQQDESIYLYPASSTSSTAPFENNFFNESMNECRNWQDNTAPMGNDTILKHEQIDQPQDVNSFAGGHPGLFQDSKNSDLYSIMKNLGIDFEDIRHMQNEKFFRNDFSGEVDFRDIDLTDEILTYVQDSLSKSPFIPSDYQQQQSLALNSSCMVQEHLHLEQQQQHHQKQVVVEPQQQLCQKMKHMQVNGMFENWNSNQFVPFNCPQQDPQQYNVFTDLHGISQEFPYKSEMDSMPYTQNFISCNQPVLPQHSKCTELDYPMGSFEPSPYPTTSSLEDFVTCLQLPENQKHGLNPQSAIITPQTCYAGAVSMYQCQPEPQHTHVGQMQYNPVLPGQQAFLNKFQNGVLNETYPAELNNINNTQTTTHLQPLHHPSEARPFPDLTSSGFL
Procedure, shortened: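 Cell line HG2L7.5c1 (human hepatoma, 20× DRE-luc). Plated, 5 h 37C, compound/DMSO added, 24 h 37C. CellTiter-Fluor 30 min 37C → fluorescence; then ONE-Glo 30 min RT → luminescence.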

[3] = qHTS assay to identify small molecule that activate the aryl hydrocarbon receptor (AhR) signaling pathway - cell viability counter screen (AID 743086); also: nearly all actives have a fitted effect of over 45% in size; also: potency is read from the fitted curve at half-maximal effect
Procedure, shortened: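 HepG2-AhR-luc (HG2L7.5c1) cells, 4000/well, treated 24 h at 37 C with compound; viability measured as CellTiter-Fluor fluorescence after 30 min in the same wells as the luciferase read.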

[4] = molecular target: Peroxisome proliferator-activated receptor gamma (Homo sapiens) (UniProt P37231); experiment: qHTS assay to identify small molecule agonists of the peroxisome proliferator-activated receptor gamma (PPARg) signaling pathway (AID 743094; active = well fitted activation curve with a large enough effect in the signal ratio in the repeat runs, not every such curve was filed as active; the % refers to the signal ratio)
Sequence of Peroxisome proliferator-activated receptor gamma (Homo sapiens) (P37231 whole entry, looked up): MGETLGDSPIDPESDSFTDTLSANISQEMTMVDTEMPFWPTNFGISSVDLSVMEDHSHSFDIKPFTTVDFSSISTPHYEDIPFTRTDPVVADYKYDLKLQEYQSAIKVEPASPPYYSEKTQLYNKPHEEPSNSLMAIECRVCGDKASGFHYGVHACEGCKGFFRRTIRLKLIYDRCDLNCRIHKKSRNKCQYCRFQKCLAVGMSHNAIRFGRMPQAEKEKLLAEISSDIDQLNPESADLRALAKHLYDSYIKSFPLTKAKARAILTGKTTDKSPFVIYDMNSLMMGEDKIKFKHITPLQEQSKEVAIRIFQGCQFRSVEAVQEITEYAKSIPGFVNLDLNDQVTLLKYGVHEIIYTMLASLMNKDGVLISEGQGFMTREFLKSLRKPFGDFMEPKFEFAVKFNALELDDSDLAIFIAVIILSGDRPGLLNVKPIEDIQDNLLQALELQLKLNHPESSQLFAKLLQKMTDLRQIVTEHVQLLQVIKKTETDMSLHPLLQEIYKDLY
Procedure, shortened: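 Agonism was assessed in a beta-lactamase reporter system, HEK293H cells with a stably integrated UAS-bla construct under PPARg control; the 17 h treatment at 37C preceded a 1 h room-temperature FRET substrate read.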

[5] = qHTS assay for small molecule agonists of the antioxidant response element (ARE) signaling pathway (AID 743202; active = well fitted activation curve with a large enough effect in the signal ratio in the repeat runs, not every such curve was filed as active; the % refers to the signal ratio; also: potency is read from the fitted curve at half-maximal effect)
Procedure, shortened: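 HepG2 ARE-bla reporter line, 2,000 cells/well; 5 h preincubation 37 C/5% CO2; compound (DMSO) 16 h 37 C; B/G FRET substrate 2 h RT; fluorescence intensity.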

[6] = qHTS assay for small molecule agonists of the antioxidant response element (ARE) signaling pathway - cell viability counter screen (AID 743203; calls by dose curve; also: nearly all actives have a fitted effect of over 55% in size)
Procedure, shortened: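 ATP content via CellTiter-Glo luminescence served as the viability measure. Cells: ARE-bla HepG2, 2,000 per well. Exposure: 16 hrs, 37C/5% CO2.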

[7] = qHTS assay for small molecule activators of the heat shock response signaling pathway - cell viability counter screen (AID 743209); also: nearly all actives have a fitted effect of over 50% in size
Procedure, shortened: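 Compounds dissolved in DMSO were added to overnight-plated HSE-bla HeLa cells and left 5 h at 37 C. Cell viability was quantified by luminescence using CellTiter-Glo.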

[8] = qHTS assay for small molecule activators of the heat shock response signaling pathway (AID 743210; active = well fitted activation curve with a large enough effect in the signal ratio in the repeat runs, with a control signal flat, not every such curve was filed as active; the % refers to the signal ratio;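 also: HeLa cells with beta-lactamase reporter driven by heat shock elements; series mostly up to about 63 µM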)
Procedure, shortened: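 Beta-lactamase reporter read-out: FRET substrate fluorescence after 2.5 h at RT, following 5 h compound treatment at 37 C of HeLa cells carrying HSE-driven bla reporter; quantitative HTS format.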

[9] = qHTS assay to identify small molecule agonists of the peroxisome proliferator-activated receptor delta (PPARd) signaling pathway - cell viability counter screen (AID 743211); also: nearly all actives have a fitted effect of over 55% in size
Procedure, shortened: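 HEK293H PPARd-bla, 3000 cells/well; 5 h preincubation 37C/5% CO2; cpd in DMSO, 17 h 37C; B/G FRET substrate 2 h RT; CellTiter-Glo 30 min RT, luminescence.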

[10] = molecular target: Peroxisome proliferator-activated receptor delta (Homo sapiens) (UniProt Q03181); experiment: qHTS assay to identify small molecule agonists of the peroxisome proliferator-activated receptor delta (PPARd) signaling pathway (AID 743212; calls by dose curve)
Sequence of Peroxisome proliferator-activated receptor delta (Homo sapiens) (Q03181 whole entry, looked up): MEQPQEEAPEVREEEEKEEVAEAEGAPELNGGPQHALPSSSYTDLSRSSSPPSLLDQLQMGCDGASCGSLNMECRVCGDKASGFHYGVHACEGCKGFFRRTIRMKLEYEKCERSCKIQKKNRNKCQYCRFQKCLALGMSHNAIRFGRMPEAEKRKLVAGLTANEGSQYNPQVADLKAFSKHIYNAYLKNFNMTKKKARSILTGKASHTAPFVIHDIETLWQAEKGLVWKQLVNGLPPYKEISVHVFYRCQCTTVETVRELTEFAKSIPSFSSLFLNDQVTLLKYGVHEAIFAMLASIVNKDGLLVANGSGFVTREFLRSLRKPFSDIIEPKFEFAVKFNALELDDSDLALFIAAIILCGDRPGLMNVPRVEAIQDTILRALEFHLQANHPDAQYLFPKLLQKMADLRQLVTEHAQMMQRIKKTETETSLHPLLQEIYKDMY
Procedure, shortened: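 Read-out: beta-lactamase FRET fluorescence after 2 h room-temperature incubation with LiveBLAzer B/G substrate. Cells were HEK293H carrying a UAS-bla reporter for PPARd, treated at 37 C with DMSO-dissolved compounds.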

[11] = qHTS assay to identify small molecule antagonists of the peroxisome proliferator-activated receptor delta (PPARd) signaling pathway - cell viability counter screen (AID 743213); also: nearly all actives have a fitted effect of over 50% in size
Procedure, shortened: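 Same-well viability: cells pre-incubated 5 h, dosed with compound plus 300 nM L165041, kept 17 h at 37 C, FRET substrate 2 h RT, then CellTiter-Glo 30 min RT and luminescence.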

[12] = molecular target: Peroxisome proliferator-activated receptor delta (Homo sapiens) (UniProt Q03181); experiment: qHTS assay to identify small molecule antagonists of the peroxisome proliferator-activated receptor delta (PPARd) signaling pathway (AID 743215; active = well fitted inhibition curve with a large enough effect in the signal ratio in the repeat runs, not every such curve was filed as active; the % refers to the signal ratio;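 also: cells stimulated with agonist L165041 at 300 nM final during compound exposure; series mostly up to about 62 µM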)
Procedure, shortened: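 Here, a reporter line (HEK293H, beta-lactamase under a UAS) measures PPARd signaling. Compounds are tested against agonist L165041 at 300 nM final concentration over 17 h at 37 C, with fluorescence read after substrate.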

[13] = qHTS assay to identify small molecule agonists of the farnesoid-X-receptor (FXR) signaling pathway - cell viability counter screen (AID 743218); also: nearly all actives have a fitted effect of over 45% in size
Procedure, shortened: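 Quantitative HTS counter screen measuring ATP-based viability via CellTiter-Glo luminescence in HEK 293T cells carrying a UAS-driven beta-lactamase reporter, after 16 h compound exposure at 37 C.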

[14] = qHTS assay to identify small molecule antagonists of the farnesoid-X-receptor (FXR) signaling pathway - cell viability counter screen (AID 743221; active = well fitted cell-killing curve with a large enough effect in the repeat runs, not every such curve was filed as active; also: nearly all actives have a fitted effect of over 50% in size)
Procedure, shortened: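 Luminescence from CellTiter-Glo measures cytotoxicity in GeneBLAzer FXR-UAS-bla HEK 293T cells. Cells were exposed to compounds with 50 uM chenodeoxycholic acid (final) for 16 h at 37 C, in wells also used for the reporter readout.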

[15] = molecular target: Vitamin D3 receptor (Homo sapiens) (UniProt P11473); experiment: qHTS assay to identify small molecule agonists of the vitamin D receptor (VDR) signaling pathway (AID 743222; calls by dose curve)
Sequence of Vitamin D3 receptor (Homo sapiens) (P11473 whole entry, looked up): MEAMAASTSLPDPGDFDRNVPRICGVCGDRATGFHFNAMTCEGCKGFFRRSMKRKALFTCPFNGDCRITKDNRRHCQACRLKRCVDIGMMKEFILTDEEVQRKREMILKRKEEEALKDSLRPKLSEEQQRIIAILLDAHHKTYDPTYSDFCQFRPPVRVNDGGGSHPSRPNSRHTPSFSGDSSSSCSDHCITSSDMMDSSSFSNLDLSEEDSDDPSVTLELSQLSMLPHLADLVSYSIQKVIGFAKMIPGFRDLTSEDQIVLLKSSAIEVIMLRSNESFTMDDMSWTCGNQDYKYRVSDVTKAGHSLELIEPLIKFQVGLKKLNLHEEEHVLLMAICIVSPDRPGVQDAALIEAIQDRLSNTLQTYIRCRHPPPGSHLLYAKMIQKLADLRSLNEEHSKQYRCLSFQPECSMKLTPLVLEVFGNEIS
Procedure, shortened: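 Tox21 cell reporter format: VDR-bla line, 16 h compound exposure in 5% CO2 at 37C, then fluorescence intensity after 2 h with LiveBLAzer B/G FRET substrate.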

[16] = molecular target: Vitamin D3 receptor (Homo sapiens) (UniProt P11473); experiment: qHTS assay to identify small molecule antagonists of the vitamin D receptor (VDR) signaling pathway (AID 743223; active = well fitted inhibition curve with a large enough effect in the signal ratio in the repeat runs, not every such curve was filed as active; the % refers to the signal ratio)
Procedure, shortened: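 Antagonist mode uses 1alpha,25-dihydroxyvitamin D3 at 3 nM final as stimulus. VDR-bla cells receive compounds in DMSO, incubate 16 h at 37C, then a beta-lactamase FRET substrate for 2 h at room temperature before fluorescence measurement.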

[17] = molecular target: Bile acid receptor (Homo sapiens) (UniProt Q96RI1); experiment: qHTS assay to identify small molecule antagonists of the farnesoid-X-receptor (FXR) signaling pathway (AID 743217; active = well fitted inhibition curve with a large enough effect in the signal ratio in the repeat runs, not every such curve was filed as active; the % refers to the signal ratio)
Sequence of Bile acid receptor (Homo sapiens) (Q96RI1 whole entry, looked up): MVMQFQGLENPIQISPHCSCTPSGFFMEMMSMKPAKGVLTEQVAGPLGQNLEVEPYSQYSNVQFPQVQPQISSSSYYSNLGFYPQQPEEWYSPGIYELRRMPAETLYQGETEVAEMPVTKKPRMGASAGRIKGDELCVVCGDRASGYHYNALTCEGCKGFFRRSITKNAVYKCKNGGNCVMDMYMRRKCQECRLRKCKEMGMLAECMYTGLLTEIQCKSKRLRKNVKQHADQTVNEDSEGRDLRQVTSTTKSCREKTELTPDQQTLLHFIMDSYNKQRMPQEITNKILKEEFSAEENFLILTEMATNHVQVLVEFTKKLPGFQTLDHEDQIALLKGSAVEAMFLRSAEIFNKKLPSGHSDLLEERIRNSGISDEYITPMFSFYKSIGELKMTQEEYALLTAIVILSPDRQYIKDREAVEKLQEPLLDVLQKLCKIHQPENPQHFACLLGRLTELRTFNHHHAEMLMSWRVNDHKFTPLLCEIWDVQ
Procedure, shortened: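 Test compounds are pin-transferred onto FXR-bla HEK 293T cells, then chenodeoxycholic acid is added at 50 uM final. After 16 h at 37 °C, LiveBLAzer B/G substrate is applied for 2 h at room temperature and fluorescence read.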

[18] = molecular target: Bile acid receptor (Homo sapiens) (UniProt Q96RI1); experiment: qHTS assay to identify small molecule agonists of the farnesoid-X-receptor (FXR) signaling pathway (AID 743220; active = well fitted activation curve with a large enough effect in the signal ratio in the repeat runs, not every such curve was filed as active; the % refers to the signal ratio)
Procedure, shortened: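 FXR-UAS-bla HEK 293T cells carrying a UAS-driven beta-lactamase reporter were plated for 5 h at 37C/5% CO2, then exposed to DMSO-dissolved Tox21 10K compounds for 16 h at 37C. A LiveBLAzer B/G FRET substrate was loaded for 2 h at room temperature before fluorescence reading.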

[19] = qHTS assay to identify small molecule antagonists of the peroxisome proliferator-activated receptor gamma (PPARg) signaling pathway - cell viability counter screen (AID 743194); also: nearly all actives have a fitted effect of over 55% in size
Procedure, shortened: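 Cytotoxicity counter screen in PPARg-bla HEK293H cells, same wells as reporter assay. Compounds plus 50 nM rosiglitazone (final) for 17 h at 37 C, then viability read by CellTiter-Glo luminescence.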

Row | SMILES | Potency [1] | Potency [2] | Potency [3] | Potency [4] | Potency [5] | Potency [6] | Potency [7] | Potency [8] | Potency [9] | Potency [10] | Potency [11] | Potency [12] | Potency [13] | Potency [14] | Potency [15] | outcome [16] | Potency [17] | Potency [18] | Potency [19]
1 | C=C(C)C(=O)OCCOCC | inactive | inactive | inactive | inactive | inactive | inactive | inactive | inactive | inactive | inactive | inactive | inactive | inactive | inactive |  |  |  |  | 
2 | O=C(O)c1ccco1 | inactive | inactive | inactive | inactive | inactive | inactive | inactive | inactive | inactive |  | inactive |  | inactive | inactive | inactive | inactive |  |  | 
3 | COc1ccc(C)cc1[N+](=O)[O-] | inactive | inactive | inactive | inactive |  | inactive | inactive | inactive | inactive |  | inactive |  | inactive | inactive | inactive |  | inactive | inactive | 
4 | COc1cc(C(=O)OCCCN2CCCN(CCCOC(=O)c3cc(OC)c(OC)c(OC)c3)CC2)cc(OC)c1OC | 8.41 µM (active) | inactive | inactive |  | 11.9 µM (active) | inactive | inactive | inactive | inactive |  |  | inactive | inactive | inactive | inactive |  |  |  | inactive
5 | CN(C)c1ccc(C(c2ccccc2)c2ccc(N(C)C)cc2)cc1 | inactive | inactive | inactive |  | inactive | inactive | inactive | inactive |  |  | inactive |  | inactive | inactive | inactive |  |  |  | inactive
6 | CCN(CC)c1ccc2c(-c3ccccc3C(=O)O)c3ccc(=[N+](CC)CC)cc-3oc2c1 | 8.63 µM (active) | inactive | 9.69 µM (active) | inactive |  | inactive | inactive | inactive | inactive |  | inactive |  |  |  | inactive |  | inactive |  | inactive
7 | O=C(Nc1ccccc1)c1ccccc1O | inactive | 21.7 µM (active) | inactive | inactive |  | inactive | inactive | inactive |  | inactive | inactive | inactive | inactive | inactive |  |  |  |  | inactive
8 | CCCCCCCCCCCCCCCCOS(=O)(=O)O | inactive | inactive | inactive | inactive |  |  | inactive |  |  |  |  |  | inactive | inactive | inactive |  |  | inactive | inactive
